According to PubChem BioAssay (Tox21):
Records with an inconclusive call do not appear. Active and inactive are the calls of the source. Unless noted, the call rests on the fitted dose curve; in most records, active means well fitted curve in the direction sought with a large enough effect in the repeat runs; inconclusive means weak or mixed curves; inactive means no such curve, though single readings can be large; an effect the other way counts as inactive or inconclusive.

What was measured:
[1] = qHTS assay to identify small molecule agonists of the TGF-beta/Smad signaling pathway (AID 1346859; active means well fitted activation curve with a large enough effect in the signal ratio in the repeat runs, not every such curve was filed as active; the % refers to the signal ratio; further: series mostly up to about 77 µM)
Procedure, shortened: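 Stable Smad binding element-beta-lactamase HEK 293T cells; 5 hr compound exposure at 37 C under 5% CO2; 2 hr room-temperature substrate step; fluorescence excited at 405 nm, collected at 460 nm and 530 nm.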

[2] = target: Thyrotropin-releasing hormone receptor (Homo sapiens) (UniProt P34981); test: qHTS assay to identify small molecule agonists of the thyrotropin-releasing hormone receptor (TRHR) signaling pathway (AID 1346891; calls by dose curve;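 further: HEK293 cells expressing TRHR with calcium dye readout; series mostly up to about 58 µM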)
Thyrotropin-releasing hormone receptor (Homo sapiens), sequence (P34981 whole entry, looked up): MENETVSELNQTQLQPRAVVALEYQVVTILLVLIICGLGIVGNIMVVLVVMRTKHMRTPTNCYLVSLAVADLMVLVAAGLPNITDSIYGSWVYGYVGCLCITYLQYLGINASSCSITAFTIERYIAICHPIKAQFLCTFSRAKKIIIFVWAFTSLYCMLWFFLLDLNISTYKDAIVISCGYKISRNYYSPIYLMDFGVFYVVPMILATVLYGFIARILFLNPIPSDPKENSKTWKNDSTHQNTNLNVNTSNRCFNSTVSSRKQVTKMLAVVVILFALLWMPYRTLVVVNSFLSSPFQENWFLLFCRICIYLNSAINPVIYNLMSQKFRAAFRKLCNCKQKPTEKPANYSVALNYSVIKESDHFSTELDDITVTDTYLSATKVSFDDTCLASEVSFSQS
Procedure, shortened: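 In 1536-format, 1500 TRHR-Hek293 cells per well grew 18 h, took up calcium dye for 2 h at 37 °C, received compound, and were read kinetically; 15-point titrations, triplicates.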

[3] = Human pregnane X receptor (PXR) small molecule agonists, qHTS cell viability counter screen (AID 1346977); further: nearly all actives have a fitted effect of over 50% in size
Procedure, shortened: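 Readout is CellTiter-Fluor fluorescence from PXR-Luc HepG2 cells. Plated cells rested 5hr, then were treated with compounds for 24hr at 37C and 5% CO2, with reagent present during the last hour.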

[4] = Caspase-3/7 induction in CHO-K1 cells by small molecules, qHTS cell viability counter screen (AID 1346979); further: nearly all actives have a fitted effect of over 35% in size
Procedure, shortened: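 To flag cytotoxic compounds, treated CHO-K1 wild-type cells were given CellTiter-Fluor at 16hr and read fluorescently after 1hr at 37C; the caspase-3/7 luminescence was measured in these same wells.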

[5] = Caspase-3/7 induction in CHO-K1 cells by small molecules, qHTS assay (AID 1346980); further: nearly all actives have a fitted effect of over 15% in size
Procedure, shortened: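 Luminescent Caspase-Glo 3/7 read (30min, room temperature) quantified apoptosis induction. Cells were wild-type CHO-K1, treated with compound for 17hr at 37 C and 5% CO2.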

[6] = Caspase-3/7 induction in HepG2 cells by small molecules, qHTS cell viability counter screen (AID 1346981); further: series mostly up to about 92 µM; nearly all actives have a fitted effect of over 30% in size
Procedure, shortened: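 Multiplexed with the caspase-3/7 assay: HepG2 cells, 16 hr compound treatment, CellTiter-Fluor viability detection by fluorescence.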

[7] = target: Nuclear receptor subfamily 1 group I member 2 (Homo sapiens) (UniProt O75469); test: Human pregnane X receptor (PXR) small molecule agonists, qHTS assay (AID 1346982); further: nearly all actives have a fitted effect of over 35% in size
Nuclear receptor subfamily 1 group I member 2 (Homo sapiens), sequence (O75469 whole entry, looked up): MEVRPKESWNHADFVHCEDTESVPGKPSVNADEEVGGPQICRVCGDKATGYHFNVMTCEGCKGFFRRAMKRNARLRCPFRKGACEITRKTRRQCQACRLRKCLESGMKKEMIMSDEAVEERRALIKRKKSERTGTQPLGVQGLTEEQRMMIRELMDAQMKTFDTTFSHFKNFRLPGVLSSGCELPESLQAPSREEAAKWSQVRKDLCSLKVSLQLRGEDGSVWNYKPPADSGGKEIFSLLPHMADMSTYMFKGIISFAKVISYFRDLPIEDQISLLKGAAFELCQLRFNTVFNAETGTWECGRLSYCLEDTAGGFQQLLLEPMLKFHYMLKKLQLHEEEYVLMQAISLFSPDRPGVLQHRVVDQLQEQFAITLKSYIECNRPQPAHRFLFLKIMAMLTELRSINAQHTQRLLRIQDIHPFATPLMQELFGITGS
Procedure, shortened: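 We seeded PXR-Luc HepG2 cells in assay medium containing 5% charcoal-stripped FBS, added compounds 5 hr later, incubated 24 hr, and read luminescence with ONE-Glo reagent.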

[8] = Caspase-3/7 induction in HepG2 cells by small molecules, qHTS assay (AID 1346978); further: nearly all actives have a fitted effect of over 15% in size
Procedure, shortened: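 Caspase-3/7 induction was measured by Caspase-Glo 3/7 luminescence (30 min, room temperature) after a 17 hr compound exposure of wild-type HepG2 cells seeded at 2,000 per well and pre-incubated 5 hr.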

[9] = target: Nuclear receptor subfamily 1 group I member 2 (Rattus norvegicus) (UniProt Q9R1A7); test: Rat pregnane X receptor (rPXR) activation by small molecules, qHTS assay (AID 1346983); conditions: rPXR luciferase reporter cells, One-Glo luminescence, 24 h; max activation: active compounds read high; further: nearly all actives have a fitted effect of over 20% in size
Nuclear receptor subfamily 1 group I member 2 (Rattus norvegicus), sequence (Q9R1A7 whole entry, looked up): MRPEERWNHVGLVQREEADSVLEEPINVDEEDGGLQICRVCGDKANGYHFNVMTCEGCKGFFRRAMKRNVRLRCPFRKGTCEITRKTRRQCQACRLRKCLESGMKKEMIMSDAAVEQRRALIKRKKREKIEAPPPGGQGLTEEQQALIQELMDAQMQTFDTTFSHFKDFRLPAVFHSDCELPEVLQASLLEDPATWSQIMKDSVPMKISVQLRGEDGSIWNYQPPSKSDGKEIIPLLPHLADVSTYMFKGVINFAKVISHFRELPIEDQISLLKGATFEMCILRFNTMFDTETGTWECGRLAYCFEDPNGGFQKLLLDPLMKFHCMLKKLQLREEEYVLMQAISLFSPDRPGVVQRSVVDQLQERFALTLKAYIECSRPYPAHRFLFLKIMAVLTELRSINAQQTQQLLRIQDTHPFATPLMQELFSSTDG
Procedure, shortened: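 Luminescent readout (One-Glo luciferase, 30 min room temperature) followed 24 hr compound treatment at 37 C of rPXR cells plated 2,000 per well and preincubated 5hr; qHTS format with compounds delivered in DMSO.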
On the % scale 0 is the no-effect control and ±100 the full control effect.

Nc1cc(S(=O)(=O)O)ccc1S(=O)(=O)O
inactive: outcome [1] | outcome [2] | Potency [3] | Potency [4] | outcome [5] | Potency [6] | Potency [7]

CCOC(=O)CC#N
inactive: outcome [1] | outcome [2] | Potency [3] | outcome [5] | Potency [6] | Potency [7]

COC(=O)CCC(=O)O
inactive: outcome [1] | Potency [3] | outcome [8] | Potency [4] | outcome [5] | Potency [6] | Potency [7]

CCOC(=O)CCc1ccccc1
inactive: outcome [1] | Potency [3] | outcome [8] | Potency [4] | outcome [5] | Potency [6] | Potency [7]

Cc1nc2ccccc2c(=O)o1
inactive: outcome [1] | Potency [3] | outcome [8] | Potency [4] | outcome [5] | Potency [6] | Potency [7]

CC(=O)OC(C)(C)Cc1ccccc1
inactive: outcome [1] | Potency [3] | outcome [8] | Potency [4] | outcome [5] | Potency [6] | Potency [7]

O=C(O)C(=O)Nc1cccc(-c2nn[nH]n2)c1
inactive: outcome [1] | Potency [3] | outcome [8] | Potency [4] | outcome [5] | Potency [6] | Potency [7]

C[C@H](CCC(=O)O)[C@H]1CC[C@H]2[C@@H]3[C@H](O)C[C@@H]4C[C@H](O)CC[C@]4(C)[C@H]3C[C@H](O)[C@]12C
inactive: outcome [1] | Potency [3] | outcome [8] | Potency [4] | outcome [5] | Potency [6] | Potency [7]

NC(=O)NC(=O)Cc1ccccc1
inactive: outcome [1] | outcome [2] | Potency [3] | outcome [5] | Potency [6] | Potency [7] | max activation [9] -4.53%

CC(=O)c1ccc2c(c1)CCCC2
inactive: outcome [1] | Potency [3] | outcome [8] | Potency [4] | outcome [5] | Potency [6] | Potency [7]

CC(CC(=O)O)CC(C)(C)C (configuration not stated)
inactive: outcome [1] | outcome [2] | Potency [3] | Potency [4] | outcome [5] | Potency [6] | Potency [7]

C=C(C)[C@@H]1CC[C@@H](C)C[C@@H]1O
inactive: outcome [1] | Potency [3] | outcome [8] | Potency [4] | outcome [5] | Potency [6] | Potency [7]

CCC(=O)OCCC(C)CCC=C(C)C (configuration not stated)
inactive: outcome [1] | Potency [3] | outcome [8] | Potency [4] | outcome [5] | Potency [6] | Potency [7]

CCCC(C)CC (configuration not stated)
inactive: outcome [1] | Potency [3] | outcome [8] | Potency [4] | outcome [5] | Potency [6] | Potency [7]

O=CO
inactive: activation [1] 2.26% [at 6.97 µM] | activity change, negative = cytotoxicity [3] -2.18% [at 8.39 µM] | caspase activation [8] 0.203% [at 8.39 µM] | activity change, negative = cytotoxicity [4] -2.32% [at 8.39 µM] | caspase-3/7 activation [5] 0.126% [at 8.39 µM] | activity change, negative = cytotoxicity [6] 4.68% [at 8.39 µM]

CC(C)CCO
inactive: outcome [1] | Potency [3] | outcome [8] | Potency [4] | outcome [5] | Potency [6] | Potency [7]

CCCCOC(=O)[C@@H](C)Oc1ccc(Oc2ccc(C(F)(F)F)cn2)cc1
inactive: outcome [1] | Potency [3] | outcome [8] | Potency [4] | outcome [5] | Potency [6] | Potency [7]

CCC(O)C(C)(C)C (configuration not stated)
inactive: outcome [1] | outcome [2] | Potency [3] | Potency [4] | outcome [5] | Potency [6] | Potency [7]

Cc1ccc(C(=O)C(=O)O)cc1C
inactive: outcome [1] | Potency [3] | Potency [4] | outcome [5] | Potency [6] | Potency [7]

COC(/C=C(\C)CCC=C(C)C)OC
inactive: outcome [1] | Potency [3] | outcome [5] | Potency [6] | Potency [7]

CC(C)(CO)[C@@H](O)C(=O)NCCCO
inactive: outcome [1] | Potency [3] | Potency [4] | outcome [5] | Potency [6] | Potency [7] | max activation [9] -0.489%

NC(=O)C1(N2CCCCC2)CCN(CCCC(=O)c2ccc(F)cc2)CC1
inactive: outcome [1] | Potency [3] | outcome [8] | Potency [4] | outcome [5] | Potency [6] | Potency [7] | max activation [9] 0.444%

NCCc1ccn[nH]1
inactive: outcome [1] | Potency [3] | outcome [8] | outcome [5] | Potency [6] | Potency [7] | max activation [9] -4.71%

CN=C(NC#N)NCCSCc1csc(N=C(N)N)n1
inactive: outcome [1] | Potency [3] | outcome [8] | outcome [5] | Potency [6]

CCCCC(C)C(=O)O (configuration not stated)
inactive: outcome [1] | Potency [3] | outcome [8] | Potency [4] | outcome [5] | Potency [7]

CN[C@@H]1[C@@H](O)[C@@H](O[C@@H]2[C@H](O)[C@H](O[C@H]3OC(CN)=CC[C@H]3N)[C@@H](N)C[C@H]2N)OCC1(C)O (some centres not stated)
inactive: Potency [3] | outcome [8] | Potency [4] | outcome [5] | Potency [6]

Cc1c(C(C)C)c(=O)n(-c2ccccc2)n1C
inactive: outcome [1] | Potency [3] | outcome [8] | Potency [4] | outcome [5] | Potency [6] | Potency [7] | max activation [9] -1.17%

CNC(=O)NC
inactive: outcome [1] | Potency [3] | outcome [8] | outcome [5] | Potency [6] | Potency [7]
